Source: PMC4336329 (PLoS ONE, 2015)
Screen size: about 310,000 compounds; about 2,200 (0.71%) showed an effect of 50% or more. The effect is printed as a negative number. This excerpt belongs to a sample that is enriched for strong results.

The compounds below were run against human ether-à-go-go-related gene (hERG) potassium channel (human, UniProt Q12809) (assay: primary screen, population patch clamp on CHO cells stably expressing hERG; higher = less effect of the substance).
Chain of human ether-à-go-go-related gene (hERG) potassium channel (Q12809 whole entry, looked up): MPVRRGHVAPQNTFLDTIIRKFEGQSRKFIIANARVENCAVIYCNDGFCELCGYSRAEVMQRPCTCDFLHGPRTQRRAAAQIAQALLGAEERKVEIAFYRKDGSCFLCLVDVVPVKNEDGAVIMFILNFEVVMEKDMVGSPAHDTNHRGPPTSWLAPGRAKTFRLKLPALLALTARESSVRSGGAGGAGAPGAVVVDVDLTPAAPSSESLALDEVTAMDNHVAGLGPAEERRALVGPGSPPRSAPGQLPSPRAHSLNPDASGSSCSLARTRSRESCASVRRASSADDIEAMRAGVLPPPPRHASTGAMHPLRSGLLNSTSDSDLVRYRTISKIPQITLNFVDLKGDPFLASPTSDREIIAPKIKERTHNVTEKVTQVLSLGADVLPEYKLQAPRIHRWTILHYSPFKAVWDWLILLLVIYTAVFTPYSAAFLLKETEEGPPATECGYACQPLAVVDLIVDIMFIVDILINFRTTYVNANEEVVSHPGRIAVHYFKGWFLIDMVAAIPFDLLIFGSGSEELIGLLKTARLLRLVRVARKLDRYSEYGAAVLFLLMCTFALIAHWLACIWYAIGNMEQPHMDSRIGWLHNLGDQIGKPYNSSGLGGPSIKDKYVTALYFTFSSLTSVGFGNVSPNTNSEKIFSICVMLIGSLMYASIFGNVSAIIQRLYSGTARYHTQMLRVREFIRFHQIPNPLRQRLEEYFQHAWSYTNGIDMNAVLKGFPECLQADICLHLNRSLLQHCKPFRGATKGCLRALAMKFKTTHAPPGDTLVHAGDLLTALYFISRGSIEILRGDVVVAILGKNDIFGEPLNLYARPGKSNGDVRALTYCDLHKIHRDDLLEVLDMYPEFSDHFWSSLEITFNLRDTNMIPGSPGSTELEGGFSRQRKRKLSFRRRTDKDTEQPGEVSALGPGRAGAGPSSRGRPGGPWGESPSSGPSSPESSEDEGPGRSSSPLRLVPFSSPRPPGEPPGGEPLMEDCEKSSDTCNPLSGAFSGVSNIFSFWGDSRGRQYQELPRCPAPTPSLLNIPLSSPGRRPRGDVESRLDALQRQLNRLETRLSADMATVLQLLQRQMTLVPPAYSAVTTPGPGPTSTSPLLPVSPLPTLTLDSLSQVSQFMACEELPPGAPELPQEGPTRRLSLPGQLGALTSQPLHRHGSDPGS

SMILES	hERG current change (%, negative = inhibition) at 1uM [%]
N=c1c(S(=O)(=O)c2ccccc2)cc2c(=O)n3ccccc3nc2n1CCCN1CCOCC1	-42.5
Cc1cc(N2CCN(Cc3nc(-c4ccc(Cl)cc4)oc3C)CC2)cc(C)n1	-57.8
CCCCNc1ncnc2sc3c(c12)CCN(CCC)C3	-80.9
Cc1ccc(OCC(O)Cn2c3ccccc3c3ccccc32)cc1 (stereo not shown)	16.8
COc1ccc(CC2(CO)CCN(Cc3cnn(-c4ccccc4OC)c3)CC2)cc1	-48.4
O=c1[nH]c(CN2CCN(S(=O)(=O)/C=C/c3ccccc3)CC2)nc2cc(Cl)ccc12	-21.4
CCC(C)(C(=O)NC1CCCCC1)N(CC1CCCO1)C(=O)c1ccccn1 (stereo not shown)	-80.8
O=C(Nc1cccc(C(=O)O)c1)/C(=C\c1ccc2c(c1)OCO2)NC(=O)c1ccccc1	3.01
CCOc1cc2[nH]c(=S)n(Cc3ccc(C)o3)c(=O)c2cc1OCC	-3.56
CN(C)C(=O)CN1CCN(Cc2nc(CC3CC3)no2)CC1	7.17
CCCCN1C(Nc2ccccc2)=NC[C@@H]1C	16.3
O=C(CN1CCCC1)Nc1ccc(Cl)cc1C(=O)c1ccccc1.O=C(O)C(=O)O	0.588
O=C(CCCOc1ccc(Cl)cc1)NC1CCCCC1	12.5
Cc1oc(-c2cccc(Cl)c2)nc1CN1CCC(C(=O)NCc2ccco2)CC1	-70.4
Cc1ccc(-c2nn3c(C)nnc3s2)cc1NC(=O)COc1ccc(Cl)cc1	-74.3
Cc1cc2c(cc(C(=O)OCC(=O)NCc3ccco3)n2C)s1	6.5
Cc1cc(C)cc(C(=O)NCC(=O)OCC(=O)N2c3ccccc3NC(=O)C2(C)C)c1	4.41
CN(c1ccccc1)S(=O)(=O)c1cc(C(=O)N2CCN(c3ccccn3)CC2)ccc1Cl	16.5
COCCn1c(=NC(=O)c2cccs2)sc2cc(NC(C)=O)ccc21	0.283
CN1CCN(c2ccccc2NC(=O)c2ccc([N+](=O)[O-])o2)CC1	-62.4
CCOC(=O)N1CCC(NCCNC(=O)c2cccs2)CC1	5.13
COc1ccc(S(=O)(=O)NCCc2csc(-c3cccnc3)n2)cc1	-9.72

SMILES	hERG current change (%, negative = inhibition) at 1uM [%]
C[C@]12CCC(=O)CC1CCC1C2CC[C@]2(C)C(OC(=O)CCC(=O)O)CCC12 (stereo partly shown)	9.84
CC(C)(C)C(=O)Nc1scc(-c2ccc(-c3ccccc3)cc2)c1C(=O)O	21.8
O=C(NCCCN1CCCC1)Nc1ccccc1[N+](=O)[O-]	14.8
COc1cccc2c1OCC(C(=O)OCc1cccnc1)=C2	10.4
Cc1ccc(NC(=O)N2CCCCCC2)cc1	0.321
Oc1ccccc1N1CCN(Cc2ncc(-c3ccccc3)o2)CC1	7
Cc1cc(=O)oc2cc(OC(C)C(=O)NC3CCN(Cc4ccccc4)CC3)ccc12 (stereo not shown)	-52.6
O=C(NN1C(=O)c2ccccc2NC1c1ccc([N+](=O)[O-])o1)c1ccc(Br)cc1 (stereo not shown)	-27.2
COC(=O)[C@H]1C[C@H]1[C@@H](NC(=O)c1cccnc1)c1ccccc1	11.4
COc1ccccc1C(=O)Nc1ccc2nc3n(c(=O)c2c1)CCCC3	-2.02
CCN(Cc1ccccc1)C(=O)C1CCN(C/C(C)=C/c2ccccc2)CC1.O=C(O)C(=O)O	-31
Cc1cc(Cl)ccc1OCC(O)CN1C(C)CCCC1C.Cl (stereo not shown)	-46.3
Cc1ccc(/C=C2/C(=O)NC(=O)N(CCc3ccc(F)cc3)C2=O)o1	2.54
CCn1nc(C)cc1C(=O)Sc1cccc(Cl)c1	10.9
COCc1nc(-c2ccc(-c3ccc(C)cc3)nc2OC)no1	4.81
O=C(NCCN1CCOCC1)/C(=C/c1ccccc1)NC(=O)c1ccccc1	3.35
Cc1ccc(C(=O)c2c3ccc([N+](=O)[O-])cc3[n+]([O-])n2CCCC(N)=O)cc1	-11.4
COC(=O)c1[nH]c2ccc(Br)cc2c1NC(=O)CN1CCCc2ccccc21	8.7
Cc1cc2c(cc1C)C(c1ccccc1Br)CC(=O)N2 (stereo not shown)	13.7
Cc1cccc(-c2nc(CN3CCCC(C(=O)NC4CCCC4)C3)c(C)o2)c1 (stereo not shown)	-26.4
CCOC(=O)C1CCN(S(=O)(=O)c2ccc3oc(=O)ccc3c2)CC1	-78.2
CC1CC(C)CN(CCCOc2ccccc2[N+](=O)[O-])C1.O=C(O)C(=O)O (stereo not shown)	5.91

SMILES	hERG current change (%, negative = inhibition) at 1uM [%]
Cc1cc(Cl)ccc1OCC(O)CNCCc1ccc(S(N)(=O)=O)cc1 (stereo not shown)	-58.2
CC1CC(C)CN(C(=O)c2cc3cc(Br)cc(Br)c3o2)C1 (stereo not shown)	11.6
Cc1cccc2c(N)c3c(nc12)N(C)CC3.O=C(O)C(=O)O	7.57
COc1ccc(CNC(=O)C2CSC(c3ccc(OC)cc3)N2C(C)=O)cc1 (stereo not shown)	5.4
CCc1ccc(C(C(=O)NC2CCCC2)N(Cc2cccnc2)C(=O)c2csnn2)cc1 (stereo not shown)	2.84
O=C(CSc1ccc2nnc(-c3ccccn3)n2n1)Nc1ccc2c(c1)OCO2	2.61
Cc1cccc(S(=O)(=O)Nc2cccc3c2C(=O)c2ccccc2-3)c1	3.03
Cc1nc(NCCc2ccc(S(N)(=O)=O)cc2)c2c3c(sc2n1)CCC3	11.8
CC(Oc1ccccc1)C(=O)NC1CCN(Cc2ccccc2)CC1 (stereo not shown)	-5.84
Cc1ccc(N2C(=O)CC(N3CCN(C4CCc5ccccc5C4)CC3)C2=O)cc1 (stereo not shown)	-59
Cc1ccc(CN2CCN(Cc3ccc(C)s3)CC2CCO)cc1 (stereo not shown)	-67.3
CCOC(=O)c1nc2cc3n(c(C)c-2c1C)C(C)C(C)=C3C.Cl (stereo not shown)	-13.9
CC(Oc1ccc(Br)cc1)C(=O)NC1CCN(Cc2ccccc2)CC1 (stereo not shown)	-59.6
COc1cccc(NC(=O)CN(C)C(=O)c2ccc(NC3CC3)c([N+](=O)[O-])c2)c1	-40.8
CCn1nccc1C(=O)Nc1nc2ccccc2n1CCN1CCCCC1	-11.2
O=C(CN1CCN(C(=O)c2cccc(F)c2)CC1)Nc1ccccc1F	-36.4
COc1ccc(N2CCN(CC(O)COc3cc(C)ccc3C)CC2)cc1.Cl (stereo not shown)	-9.86
COC(=O)c1ccc(/C=N/OCC(=O)NCc2ccc(F)cc2)cc1	3.32
N#Cc1ccc(NC(=O)COC(=O)CSc2nnc(-c3ccc(Cl)cc3)o2)cc1	6.91
Cl.O=C(OC1CCN(CCCl)CC1)C(c1ccccc1)c1ccccc1	15.9
